# The source made the active and inactive calls.
# What was measured:
# Albumin (Bos taurus) = Albumin (Bos taurus) (UniProt P02769); assay: bovine serum albumin binders on microarray, profiling panel, artefact control for SMM control protein annotation, biochemical, small-molecule microarray, Alexa647 label, 635/667 nm fluorescence (AID 1118); conditions: BSA-A647 binding, fluorescence 635 nm, higher = more signal;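 note: score merges 667 nm emission intensity and signal-to-noise per printed compound spot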
# [1] = small-molecule microarray binders of probe aXIP, primary screen, biochemical, NeuroSMM set, 635/667 nm fluorescence (AID 1119); conditions: higher = more signal, called active from +8 up or from −8 down;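 note: probe is the protein aXip251-270 applied at 1 µg/mL to compound-printed slides; binding of probe to printed compounds measured as 667 nm fluorescence plus signal to noise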
# [2] = small-molecule binders of probe aNOTCH3, primary screen, biochemical, small-molecule microarray, 635/667 nm fluorescence (AID 1120); conditions: higher = more signal;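 note: probe is a biotin-tagged antibody raised against NOTCH3 rather than NOTCH3 protein; score merges spot fluorescence near 667 nm with spot signal to noise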
# [3] = small-molecule binders of probe aNOTCH2, primary screen, biochemical, small-molecule microarray, 635/667 nm fluorescence (AID 1121); conditions: higher = more signal;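 note: score merges feature fluorescence read at 667 nm with its signal to noise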
# [4] = target: Carbonic anhydrase 2 (Homo sapiens) (UniProt P00918); assay: CAII small-molecule binders, profiling panel, biochemical, small-molecule microarray, Alexa647-labelled CAII (AID 1122); conditions: CAII-A647 binding fluorescence, higher = more signal
# [5] = COS7 lysate on small-molecule microarray, probe aHis, 635 nm (AID 1123); conditions: COS7 cell lysate, fluorescence, higher = more signal;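 note: z-score combines 667nm fluorescence intensity with signal-to-noise per printed compound spot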
# [6] = compound binding in COS7 lysate, probe aLAP1, primary screen, cell lysate, small-molecule microarray (AID 1124); conditions: probe aLAP1, fluorescence, higher = more signal;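 note: lysate comes from COS7 cells expressing LAP1 and is applied at 0.3 µg/mL; score merges spot fluorescence near 667 nm with signal-to-noise over triplicate slides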
# Sam68 (KHDRBS1) = assay: Sam68 small-molecule binders, primary screen, biochemical, small-molecule microarray, 635 nm fluorescence (AID 1125); conditions: small-molecule microarray binding, higher = more signal;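 note: score merges 667 nm channel intensity with signal to noise over triplicate slides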
# [7] = system: Chordin-like protein 2 (CHRDL2); assay: CHRDL2 small-molecule binders, primary screen, biochemical, small-molecule microarray, 635 nm fluorescence (AID 1126); conditions: small-molecule microarray binding, fluorescence 635 nm; higher = more signal;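 note: printed compound slides probed with Chrdl2 protein at 4 µg/mL for 1 h at 4 C; score merges 667 nm emission intensity with signal to noise over three replicate slides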
# [8] = target: Concanavalin-A (Canavalia ensiformis) (UniProt P02866); assay: ConA small-molecule binders, primary screen, artefact control for SMM control protein annotation, biochemical, small-molecule microarray, Alexa647 label, 635 nm (AID 1127); conditions: ConA-A647 binding fluorescence, higher = more signal;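 note: z combines 667 nm emission intensity with signal-to-noise across three replicate slides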
# Chain of Concanavalin-A (Canavalia ensiformis) (P02866 whole entry, looked up): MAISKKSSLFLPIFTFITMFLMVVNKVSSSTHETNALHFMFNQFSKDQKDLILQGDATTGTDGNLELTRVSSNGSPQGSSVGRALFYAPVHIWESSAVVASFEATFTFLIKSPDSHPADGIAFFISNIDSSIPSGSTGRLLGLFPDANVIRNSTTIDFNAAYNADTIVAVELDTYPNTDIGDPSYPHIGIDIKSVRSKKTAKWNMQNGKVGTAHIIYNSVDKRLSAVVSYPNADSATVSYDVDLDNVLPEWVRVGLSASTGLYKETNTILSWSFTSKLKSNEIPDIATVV
# Chain of Albumin (Bos taurus) (P02769 whole entry, looked up): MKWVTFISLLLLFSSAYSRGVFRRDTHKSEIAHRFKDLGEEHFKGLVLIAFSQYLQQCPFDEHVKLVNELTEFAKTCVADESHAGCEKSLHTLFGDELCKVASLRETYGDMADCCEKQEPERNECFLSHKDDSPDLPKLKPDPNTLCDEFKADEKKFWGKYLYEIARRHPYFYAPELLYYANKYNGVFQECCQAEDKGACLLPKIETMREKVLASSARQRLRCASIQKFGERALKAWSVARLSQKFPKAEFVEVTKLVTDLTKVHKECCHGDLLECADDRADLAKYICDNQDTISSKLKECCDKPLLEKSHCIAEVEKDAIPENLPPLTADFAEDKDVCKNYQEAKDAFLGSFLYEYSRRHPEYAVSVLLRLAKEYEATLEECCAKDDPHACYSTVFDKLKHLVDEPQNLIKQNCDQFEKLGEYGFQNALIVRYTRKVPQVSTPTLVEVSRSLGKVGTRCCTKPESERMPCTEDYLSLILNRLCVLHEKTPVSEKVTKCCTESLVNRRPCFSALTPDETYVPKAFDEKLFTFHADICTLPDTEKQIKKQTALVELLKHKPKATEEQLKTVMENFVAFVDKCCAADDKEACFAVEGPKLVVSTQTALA
SMILES,composite z-score (Albumin (Bos taurus)),composite Z-score [1],composite z-score [2],composite z-score [3],composite z-score [4],composite z-score [5],composite z-score [6],composite z-score (Sam68 (KHDRBS1)),composite z-score [7],composite z-score [8]
[N-]=[N+]=NCc1ccccc1C[C@@]1(C(=O)N2CCOCC2)N=C(c2ccc(OCCCO)cc2)O[C@@H]1c1ccccc1N=[N+]=[N-],1.02,-0.188 (inactive),0.402,0.0753,0.771,2.48,0.358,1.3,-1.07,1.18
COC(=O)c1c(CC[C@@H](CO)NC(=O)N[C@H](Cn2cc(-c3cncn3C)nn2)C(C)C)oc(C(C)=O)c1C(=O)OC,0.697,0.24 (inactive),-0.0647,-0.11,0.514,0.651,0.203,1.27,0.0779,1.07
CCC1=C2CN(Cc3ccccc3Br)[C@@H]([C@@H](O)Cc3ccccc3)C2C=CCC1 (stereo not given in full),0.714,1.22 (inactive),-0.0277,-0.123,0.366,1.01,-0.0566,1.3,0.611,0.646
C[C@]1(C(=O)NCc2ccccc2)c2ccccc2C(=O)N(Cc2cc(C(F)(F)F)cc(C(F)(F)F)c2)[C@H]1c1ccc(CO)cc1,0.157,-0.471 (inactive),0.154,0.0827,0.529,0.9,0.158,1.3,0.242,0.677
O=C(CS)NCCCCCCNC(=O)[C@@H]1C[C@@H]2C(=O)N[C@@H](Cc3ccccc3)C(=O)N2[C@@H]1c1ccc(O)cc1,-0.318,1.1 (inactive),-0.128,-0.168,0.636,2.87,1.47,1.28,0.976,0.938
[N-]=[N+]=NCc1ccccc1[C@H]1OC(c2ccc(OCCCO)cc2)=N[C@@]1(Cc1ccccc1N=[N+]=[N-])C(=O)NCc1ccccc1,0.763,0.945 (inactive),0.286,0.0243,0.579,1.65,0.174,1.31,-0.633,1.12
COCCOC(=O)N1C(=O)[C@@]2(c3cc(C#CCC(C(=O)OC)C(=O)OC)ccc31)[C@H](C(=O)N1CCN(c3ncccn3)CC1)[C@H]1C(=O)O[C@H](c3ccccc3)[C@H](c3ccccc3)N1[C@@H]2c1ccc(O)cc1,0.752,0.394 (inactive),-0.0343,-0.0956,0.55,1.48,0.695,1.3,-0.358,1.01
CCOC(=O)C[C@H]1[C@H](OC(=O)Cc2ccc3c(c2)OCO3)[C@@H](NC(=O)CC(C)C)c2cc(OCCCO)ccc2N1C(=O)c1ccccc1,0.842,0.312 (inactive),-0.0682,0.0972,0.186,0.41,-0.0777,0.562,0.133,-1.14
CO[C@@H]1COC(=O)[C@H](COCc2ccccc2)NC(=O)CC=C[C@@H](C)[C@H](OC)COC(=O)[C@H](COCc2ccccc2)NC(=O)CC=C[C@H]1C,-0.711,-0.14 (inactive),-0.0063,-0.112,-0.319,0.107,-0.225,-0.136,1.1,-0.582
CO[C@]12C=C(Br)[C@@H](C[C@@H]1c1ccccc1)[C@@]1(CO1)C2=O,0.139,-0.0467 (inactive),0.0773,-0.11,0.143,-0.245,-0.0571,0.0999,0.77,0.0193
NC(=O)NCC#Cc1ccc2c(c1)[C@]1(C(=O)N2)[C@H](C(=O)N2CCCCCCC2)[C@H]2C(=O)O[C@H](c3ccccc3)[C@H](c3ccccc3)N2[C@@H]1c1ccccc1OCCO,0.408,4.79 (inactive),1.43,0.985,0.953,4.03,1.26,1.31,1.56,1.11
N#Cc1ccc(NN2C(C(O)c3ccc(I)cc3)C=CC3C(=O)N(c4ccccc4)C(=O)C32)cc1 (stereo not given),0.946,0.128 (inactive),0.212,0.139,0.74,2.21,-0.809,1.29,-0.389,1.12
COc1cc(CO)cc(I)c1O[C@H]1C=C(C(=O)NCCO)C[C@@H](NCCc2c[nH]c3ccccc23)[C@@H]1O,0.544,0.256 (inactive),0.124,-0.121,0.412,0.414,0.128,1.12,0.685,0.649
COCCOC(=O)N1C(=O)[C@@]2(c3cc(C#CCNC(N)=O)ccc31)[C@H](C(=O)N1CCCCCCC1)[C@H]1C(=O)O[C@H](c3ccccc3)[C@H](c3ccccc3)N1[C@@H]2c1ccccc1OCCO,0.328,1.01 (inactive),0.555,0.0231,0.171,0.963,0.417,1.14,0.573,1.08
Cc1cc(C)c(C(O)C2C=CC3C(=O)N(C)C(=O)C3N2N2CCCCC2)c(C)c1 (stereo not given),0.477,1.16 (inactive),0.364,0.192,0.74,1.81,0.83,1.29,0.245,1.15
CCOC(=O)C1=CC[C@@H](c2ccc(-c3ccc(OCc4ccccc4)cc3)c(OC)c2)N(S(=O)(=O)c2ccc(C)cc2)[C@H]1c1ccccc1,0.713,1.53 (inactive),0.349,-0.146,0.469,1.64,0.87,1.24,0.0693,1.13
COC(=O)[C@H]1[C@@H]2COc3ccccc3[C@H]2N[C@H]1C(=O)OC,0.235,0.0807 (inactive),-0.0351,-0.135,0.414,0.476,0.315,0.429,0.122,0.548
